# Test results reported in the supplement of paper PMC10849652.
# Of roughly 8,800 targets only a part is listed; those with a hit were picked by preference. About 0.5% of all pairs of compound and target were hits. Values without a mark were called inactive.
# Columns and labels:
# Experiment in all cases: log2 fold change, soluble protein after heating vs DMSO (PISA); higher = thermal stabilisation; K562 lysate, 10 uM; active = over 0.2 and 3.5 SD of the protein, either way, in both replicates (recomputed)
# [1] = compound: C#Cc1cccc(Nc2ncnc3cc(OCCOC)c(OCCOC)cc23)c1 [erlotinib]
# Method in brief: (§1)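 Values give the log-two fold change in thermal stability against solvent controls, from duplicates. Crude K562 extract at 1 mg/mL protein, made by dounce homogenisation in PBS pH 7.4 with 1 mM MgCl2, was treated with 10 μM compound for 30 min. After 3 min heating across 48°C-58°C, aliquots were pooled, adjusted to 0.5% NP-40 at 4°C and centrifuged at 21,000xg for 90 min. The supernatant was measured by TMTpro 16plex LC-MS/MS with channel sums equalised.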
# [2] = compound: C/C(=N\NC(=O)C1=CC(=CC=C1)S(=O)(=O)N2CCOCC2)/C3=C(C=CC(=C3)Cl)O
# Method in brief: as §1
# [3] = compound: C1=CC(=CC=C1C2=NC3=C(N2)C=C(C=C3)C(=O)N)OC4=CC=C(C=C4)Cl
# Method in brief: as §1
# [4] = compound: C1=CC2=C(C=CC(=C2)/C=C\3/C(=O)NC(=NCC4=CC=CS4)S3)N=C1
# Method in brief: as §1
# [5] = compound: C1=CC2=NC=CN=C2C=C1/C=C/3\C(=O)NC(=O)S3
# Method in brief: as §1
# [6] = compound: C1=CC=C(C=C1)C2=NC(=C(N2)C3=CC=NC=C3)C4=CC(=C(C=C4)Cl)O
# Method in brief: as §1
# [7] = compound: C1=CC=C2C(=C1)C3=NNC4=CC=CC(=C43)C2=O
# Method in brief: as §1
# [8] = compound: C1CCN(C1)C(=O)NC2=CC=CC(=C2)NC3=NC=C(C(=N3)NCCC4=CN=CN4)Br
# Method in brief: as §1
# [9] = compound: C1CN(CCC1(CC2=CC=C(C=C2)Cl)N)C3=NC=NC4=C3C=CN4
# Method in brief: as §1
# [10] = compound: C1COCCN1CCN2C3=CC=CC=C3N=C2NC(=O)C4=CC(=CC=C4)[N+](=O)[O-] [IRAK-1-4 Inhibitor I]
# Method in brief: as §1
# [11] = compound: C=CC(=O)N1CCC[C@@H](n2nc(-c3ccc(Oc4ccccc4)cc3)c3c(N)ncnc32)C1 [ibrutinib]
# Method in brief: as §1
# [12] = compound: CC(=O)c1cnc2ccc(-c3cc(Cl)c(O)c(Cl)c3)nc2c1N[C@H]1CC[C@H](CN(C)C)CC1
# Method in brief: as §1
# [13] = compound: CC(C)(C)Cn1c(N)nc2ccc(-c3[nH]c(C(C)(C)C)nc3-c3ccc(F)cc3)nc21 [ralimetinib]
# Method in brief: as §1
# [14] = compound: CC(C)(O)CC(=O)NCCn1ccc2ncnc(Nc3ccc(Oc4cccc(C(F)(F)F)c4)c(Cl)c3)c21
# Method in brief: as §1
# [15] = compound: CC(C)C1=C2N=C(C=C(N2N=C1)NCC3=CC=CC=C3)NCCCCCCN
# Method in brief: as §1
# [16] = compound: CC1=C(C(CC(=O)N1)C2=CC=C(C=C2)C(F)(F)F)C(=O)NC3=C(C=C4C(=C3)C=NN4)F
# Method in brief: as §1
# [17] = compound: CC1=C(C2=C(C=C1)C(=O)C3=CC=CC=C3N2CCCN)C
# Method in brief: as §1
# [18] = compound: CC1=C(C=C(C=C1)NC(=O)C2=CC(=CC=C2)C(C)(C)C#N)NC3=CC4=C(C=C3)N=CN(C4=O)C
# Method in brief: as §1
# [19] = compound: CC1=C(C=C(C=C1)NC(=O)C2=CC(=CC=C2)N(C)C)NC(=O)C3=CC=C(C=C3)O
# Method in brief: as §1
# [20] = compound: CC1=CC=C(C=C1)SC2=C3C=C(SC3=CN=C2)C(=O)N
# Method in brief: as §1
# Sequence of UniProt Q7L8L6 (Q7L8L6 whole entry, looked up): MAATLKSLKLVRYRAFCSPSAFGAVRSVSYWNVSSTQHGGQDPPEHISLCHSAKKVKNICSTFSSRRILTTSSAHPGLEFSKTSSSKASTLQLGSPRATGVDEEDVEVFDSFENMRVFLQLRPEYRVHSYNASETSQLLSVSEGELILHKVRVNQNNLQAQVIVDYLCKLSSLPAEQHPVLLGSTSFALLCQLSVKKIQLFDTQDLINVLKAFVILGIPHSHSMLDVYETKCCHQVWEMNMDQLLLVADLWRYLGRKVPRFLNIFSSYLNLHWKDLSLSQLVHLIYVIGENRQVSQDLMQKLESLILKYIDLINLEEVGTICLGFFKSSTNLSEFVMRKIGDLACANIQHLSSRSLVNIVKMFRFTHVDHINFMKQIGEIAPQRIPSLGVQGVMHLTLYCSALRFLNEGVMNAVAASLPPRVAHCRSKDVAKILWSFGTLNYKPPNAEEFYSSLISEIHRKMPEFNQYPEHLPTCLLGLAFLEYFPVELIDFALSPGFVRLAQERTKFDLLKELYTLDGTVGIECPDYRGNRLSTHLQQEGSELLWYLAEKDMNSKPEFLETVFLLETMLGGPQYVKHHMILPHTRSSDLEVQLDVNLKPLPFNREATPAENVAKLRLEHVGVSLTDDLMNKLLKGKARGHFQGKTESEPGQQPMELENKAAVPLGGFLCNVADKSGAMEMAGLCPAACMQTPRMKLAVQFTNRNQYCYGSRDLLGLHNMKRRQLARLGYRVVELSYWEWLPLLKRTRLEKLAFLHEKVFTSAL
# Sequence of UniProt P57772 (P57772 whole entry, looked up): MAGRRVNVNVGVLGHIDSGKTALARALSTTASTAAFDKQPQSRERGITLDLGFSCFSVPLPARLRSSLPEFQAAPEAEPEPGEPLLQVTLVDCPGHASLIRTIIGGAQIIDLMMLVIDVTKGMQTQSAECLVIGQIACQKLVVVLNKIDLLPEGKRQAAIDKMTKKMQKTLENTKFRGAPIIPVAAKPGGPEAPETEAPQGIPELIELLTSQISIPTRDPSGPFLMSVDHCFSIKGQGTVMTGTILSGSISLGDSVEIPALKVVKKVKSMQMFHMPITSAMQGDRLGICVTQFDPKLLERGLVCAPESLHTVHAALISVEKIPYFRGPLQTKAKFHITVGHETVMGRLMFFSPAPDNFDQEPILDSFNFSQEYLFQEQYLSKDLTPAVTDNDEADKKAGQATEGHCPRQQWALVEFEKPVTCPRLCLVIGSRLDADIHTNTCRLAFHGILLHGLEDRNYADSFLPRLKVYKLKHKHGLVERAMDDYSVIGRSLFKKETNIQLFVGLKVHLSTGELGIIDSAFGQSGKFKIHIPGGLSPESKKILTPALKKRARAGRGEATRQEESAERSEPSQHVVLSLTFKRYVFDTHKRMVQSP
# Sequence of UniProt O75616 (O75616 whole entry, looked up): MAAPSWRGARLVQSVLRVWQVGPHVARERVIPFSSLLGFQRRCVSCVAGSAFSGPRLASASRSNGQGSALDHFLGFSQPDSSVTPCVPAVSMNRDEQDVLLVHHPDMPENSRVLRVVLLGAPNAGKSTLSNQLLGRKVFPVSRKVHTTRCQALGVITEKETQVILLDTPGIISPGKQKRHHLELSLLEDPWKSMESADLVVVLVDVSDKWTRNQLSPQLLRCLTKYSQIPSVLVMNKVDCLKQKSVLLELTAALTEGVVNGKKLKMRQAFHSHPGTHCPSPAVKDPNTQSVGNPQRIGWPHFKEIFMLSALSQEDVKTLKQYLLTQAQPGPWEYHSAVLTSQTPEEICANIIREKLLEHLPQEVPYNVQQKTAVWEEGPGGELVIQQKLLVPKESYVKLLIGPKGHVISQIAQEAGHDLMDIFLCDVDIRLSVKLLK
# Sequence of UniProt P51570 (P51570 whole entry, looked up): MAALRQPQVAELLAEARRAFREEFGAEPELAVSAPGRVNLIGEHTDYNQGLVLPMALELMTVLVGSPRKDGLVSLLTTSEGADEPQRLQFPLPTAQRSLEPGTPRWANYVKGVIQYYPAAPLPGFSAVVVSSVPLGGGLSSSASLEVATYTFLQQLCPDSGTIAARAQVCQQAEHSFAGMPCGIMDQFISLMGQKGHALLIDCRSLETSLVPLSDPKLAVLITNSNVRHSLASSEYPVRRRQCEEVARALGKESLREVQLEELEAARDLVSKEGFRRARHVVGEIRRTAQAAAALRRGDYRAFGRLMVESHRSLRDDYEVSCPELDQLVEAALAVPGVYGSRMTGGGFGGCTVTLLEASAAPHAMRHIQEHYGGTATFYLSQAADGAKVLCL
# Sequence of UniProt O14772 (O14772 whole entry, looked up): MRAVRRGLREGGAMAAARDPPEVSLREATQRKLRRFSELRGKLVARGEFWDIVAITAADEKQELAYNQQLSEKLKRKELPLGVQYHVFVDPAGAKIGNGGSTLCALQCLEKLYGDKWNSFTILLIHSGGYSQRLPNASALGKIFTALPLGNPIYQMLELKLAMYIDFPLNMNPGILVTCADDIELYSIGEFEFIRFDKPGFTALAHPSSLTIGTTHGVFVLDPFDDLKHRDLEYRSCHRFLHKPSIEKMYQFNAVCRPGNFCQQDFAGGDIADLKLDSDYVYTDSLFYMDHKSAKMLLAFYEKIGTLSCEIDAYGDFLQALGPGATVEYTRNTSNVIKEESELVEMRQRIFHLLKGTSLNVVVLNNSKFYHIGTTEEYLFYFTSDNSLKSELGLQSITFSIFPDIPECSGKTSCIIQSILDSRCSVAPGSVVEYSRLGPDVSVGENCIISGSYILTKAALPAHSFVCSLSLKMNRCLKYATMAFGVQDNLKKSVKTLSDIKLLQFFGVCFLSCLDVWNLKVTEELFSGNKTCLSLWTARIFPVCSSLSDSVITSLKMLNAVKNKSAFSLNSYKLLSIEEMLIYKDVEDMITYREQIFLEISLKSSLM
# Sequence of UniProt Q9UBQ6 (Q9UBQ6 whole entry, looked up): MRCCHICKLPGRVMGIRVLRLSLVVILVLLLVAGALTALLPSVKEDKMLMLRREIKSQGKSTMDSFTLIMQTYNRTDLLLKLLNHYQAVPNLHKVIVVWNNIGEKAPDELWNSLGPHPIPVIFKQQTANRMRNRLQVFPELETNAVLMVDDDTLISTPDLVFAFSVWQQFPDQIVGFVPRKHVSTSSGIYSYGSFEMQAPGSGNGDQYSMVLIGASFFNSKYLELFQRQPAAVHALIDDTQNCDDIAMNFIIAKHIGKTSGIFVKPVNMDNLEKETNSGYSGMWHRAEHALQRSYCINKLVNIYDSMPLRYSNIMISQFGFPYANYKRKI
# Sequence of UniProt Q9NWS6 (Q9NWS6 whole entry, looked up): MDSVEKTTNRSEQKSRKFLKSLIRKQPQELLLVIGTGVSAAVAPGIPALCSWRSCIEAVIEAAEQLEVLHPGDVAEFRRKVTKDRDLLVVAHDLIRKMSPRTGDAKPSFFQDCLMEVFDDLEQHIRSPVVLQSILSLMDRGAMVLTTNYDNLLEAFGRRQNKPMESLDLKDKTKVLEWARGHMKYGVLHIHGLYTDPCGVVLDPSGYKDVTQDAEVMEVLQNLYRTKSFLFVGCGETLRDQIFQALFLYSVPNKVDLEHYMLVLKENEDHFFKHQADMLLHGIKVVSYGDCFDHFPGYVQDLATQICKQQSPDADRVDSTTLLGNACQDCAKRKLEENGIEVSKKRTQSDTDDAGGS
# Sequence of UniProt Q9BQS8 (Q9BQS8 whole entry, looked up): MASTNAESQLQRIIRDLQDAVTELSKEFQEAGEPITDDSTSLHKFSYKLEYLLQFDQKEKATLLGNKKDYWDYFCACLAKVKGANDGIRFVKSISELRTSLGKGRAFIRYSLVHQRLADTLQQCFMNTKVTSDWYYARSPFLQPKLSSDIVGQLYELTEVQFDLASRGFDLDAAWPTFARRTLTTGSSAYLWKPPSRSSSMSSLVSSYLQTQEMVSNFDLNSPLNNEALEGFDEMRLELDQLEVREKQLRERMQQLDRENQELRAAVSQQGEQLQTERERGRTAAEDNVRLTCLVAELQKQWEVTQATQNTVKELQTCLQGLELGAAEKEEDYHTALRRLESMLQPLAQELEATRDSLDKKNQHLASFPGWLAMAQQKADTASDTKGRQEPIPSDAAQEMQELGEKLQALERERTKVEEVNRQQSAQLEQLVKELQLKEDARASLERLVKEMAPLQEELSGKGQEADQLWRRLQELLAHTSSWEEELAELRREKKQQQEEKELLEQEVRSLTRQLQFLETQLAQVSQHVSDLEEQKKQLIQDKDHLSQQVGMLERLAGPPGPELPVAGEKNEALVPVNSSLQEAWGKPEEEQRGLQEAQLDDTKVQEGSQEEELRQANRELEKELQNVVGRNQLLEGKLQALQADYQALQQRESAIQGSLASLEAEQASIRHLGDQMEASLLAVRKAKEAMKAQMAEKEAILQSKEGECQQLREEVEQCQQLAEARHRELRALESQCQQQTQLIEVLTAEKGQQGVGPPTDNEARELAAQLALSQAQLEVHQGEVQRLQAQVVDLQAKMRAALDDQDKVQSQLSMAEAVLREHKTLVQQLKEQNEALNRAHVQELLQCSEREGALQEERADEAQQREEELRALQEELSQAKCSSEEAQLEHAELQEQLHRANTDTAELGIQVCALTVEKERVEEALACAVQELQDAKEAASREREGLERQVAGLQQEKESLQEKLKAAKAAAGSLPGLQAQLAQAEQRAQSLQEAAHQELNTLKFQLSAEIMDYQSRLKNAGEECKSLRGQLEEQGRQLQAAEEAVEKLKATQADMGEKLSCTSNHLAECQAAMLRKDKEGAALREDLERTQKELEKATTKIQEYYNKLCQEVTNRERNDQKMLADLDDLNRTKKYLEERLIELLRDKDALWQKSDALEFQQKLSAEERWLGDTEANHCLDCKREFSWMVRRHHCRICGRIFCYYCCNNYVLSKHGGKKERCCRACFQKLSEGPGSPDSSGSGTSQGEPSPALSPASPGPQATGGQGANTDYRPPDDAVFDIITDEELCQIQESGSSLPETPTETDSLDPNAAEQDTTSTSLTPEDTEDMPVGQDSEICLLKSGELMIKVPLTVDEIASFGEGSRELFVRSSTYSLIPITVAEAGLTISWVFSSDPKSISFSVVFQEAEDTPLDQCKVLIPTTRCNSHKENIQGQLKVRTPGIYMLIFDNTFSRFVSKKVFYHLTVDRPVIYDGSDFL
Target,log2 fold change [1],log2 fold change [2],log2 fold change [3],log2 fold change [4],log2 fold change [5],log2 fold change [6],log2 fold change [7],log2 fold change [8],log2 fold change [9],log2 fold change [10],log2 fold change [11],log2 fold change [12],log2 fold change [13],log2 fold change [14],log2 fold change [15],log2 fold change [16],log2 fold change [17],log2 fold change [18],log2 fold change [19],log2 fold change [20]
ECH1 (UniProt Q13011),-0.041,-0.049,-0.022,0.002,-0.022,0.499 (active),0.232,-0.009,0.017,-0.007,-0.035,-0.02,0.064,-0.036,-0.033,0.04,-0.02,-0.017,-0.018,0.013
GALK1 isoform 2 (UniProt P51570),0.021,0.022,0.01,-0.076,-0.024,-0.015,-0.031,0.023,0.058,0.042,0.002,0.032,-0.013,-0.001,-0.006,-0.021,-0.026,0.002,-0.001,0.04
EFCAB14 (UniProt O75071),0.019,0.115,0.043,-0.036,-0.019,-0.042,-0.022,0.01,0.042,0.011,0.026,0.015,0.055,-0.075,-0.045,0.077,0.02,0.011,0.016,0.012
ERAL1 (UniProt O75616),-0.016,-0.003,0.05,-0.014,0.03,0.015,-0.027,-0.041,-0.047,-0.042,0.052,-0.042,0.03,0.011,-0.007,0.047,0.03,0.014,0.045,0.018
EXTL2 (UniProt Q9UBQ6),-0.02,-0.037,0.072,0.103,-0.443,0,0.092,0.003,-0.007,-0.049,0.217,-0.056,-0.015,0,-0.077,0.021,-0.146,0.014,-0.04,-0.071
EDC3 (UniProt Q96F86),-0.008,-0.01,-0.023,-0.02,-0.031,0.035,-0.011,-0.027,-0.013,0,0.038,0.016,0.004,0.001,0.046,0.039,-0.014,0.009,0.019,-0.023
FYCO1 isoform 4 (UniProt Q9BQS8),0.029,0.026,0.014,-0.01,-0.019,-0.006,-0.016,-0.013,0.009,0,-0.012,-0.015,0.021,-0.026,0,0.029,-0.019,-0.003,-0.028,0
"EEF1A1, A0A087WVQ9",0.029,-0.049,0.054,-0.069,-0.016,-0.035,-0.072,-0.019,-0.001,0.03,0.085,0.019,-0.006,0.019,-0.007,0.091,0,-0.023,-0.006,0.004
ENGASE (UniProt Q8NFI3),0.036,0,0.043,-0.069,0.008,0.002,-0.04,0.009,0.043,0.007,0.019,0.019,-0.02,0.012,-0.02,-0.002,0.012,-0.046,0.067,0
FASTKD5 (UniProt Q7L8L6),0.061,0.019,-0.054,0.023,0.013,-0.014,-0.066,-0.047,0.013,-0.019,-0.134,0.056,0.073,0.007,-0.027,0.032,0.006,0.021,0.008,-0.053
EPN2 (UniProt O95208),0.054,-0.08,-0.001,-0.011,-0.059,-0.039,0.003,-0.003,0.007,-0.005,-0.01,-0.016,0.075,-0.004,-0.058,0.009,-0.024,0.001,0.017,-0.009
FANCD2 isoform 1 (UniProt Q9BXW9),0.059,0.002,0.019,-0.049,0.01,0.006,-0.092,-0.062,0.095,0.036,0.01,-0.009,0,-0.066,0.048,-0.02,-0.068,0.071,0.011,-0.008
FPGT (UniProt O14772),0.031,-0.005,-0.003,0.011,0.023,-0.002,-0.108,0.006,-0.013,0.023,-0.016,-0.033,0.005,0.011,0.014,0.009,0.029,0.02,0.003,-0.033
EEF1A1P5 (UniProt Q5VTE0),0.014,-0.054,0.023,0,0.001,-0.01,-0.065,-0.048,0.022,0.003,-0.01,-0.007,0.001,-0.014,0.032,0.008,0.019,-0.006,0.012,-0.011
FAM118A (UniProt Q9NWS6),0.03,-0.03,-0.016,0.022,0.029,0.012,-0.006,0.021,0.048,0.051,-0.024,0.01,0.041,-0.052,-0.01,-0.004,-0.052,0.015,0.014,-0.004
EEFSEC (UniProt P57772),-0.006,0.054,-0.044,-0.022,0.006,-0.044,-0.054,-0.025,-0.007,-0.024,0.031,-0.03,0.019,-0.013,-0.025,-0.011,0.005,0.011,0.039,0.006
